Bioassay records as filed in PubChem.
Most compounds without a hit are left out; they make up all but 1.8% or so of the library.
LAP4 TOR yeast: modulators of LAP4-GFP expression in yeast, primary screen, S. cerevisiae, multiplex flow cytometry, MLPCN library; 3 h; median GFP as percent of DMSO wells; GFP response vs DMSO, % at 10 µM; hit rate 0.34% among 320,000; AID 2023, 2009;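 active = GFP response vs DMSO above a set limit, about the screen mean plus 3 SD, cut at about 150% in these data; inconclusive = under 70 cell events counted for the yeast strain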
CIT2-GFP yeast: modulators of CIT2-GFP expression in yeast, primary screen, S. cerevisiae, GFP fusion, multiplex flow cytometry, MLPCN library | hit rate 0.065% among 320,000 | GFP response vs DMSO, % at 10 µM | S. cerevisiae CIT2-GFP strain, 3 h; 100 means same as DMSO wells;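 active = GFP response relative to DMSO above a set limit, near the screen mean plus 3 SD, cut at about 150% in these data; inconclusive = Fewer than 70 cells measured for a yeast strain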;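 note: ratio of well median GFP fluorescence to mean of DMSO wells on the plate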
RPL19A TOR yeast: RPL19A-GFP expression modulators in yeast, primary screen, cell-based, S. cerevisiae, multiplex flow cytometry, MLPCN | S. cerevisiae RPL19A-GFP strain, 3 h; stronger effect = lower value | percent response vs DMSO, % at 10 µM | hit rate 0.3% among 330,000;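 active = percent response vs DMSO below 50%; inconclusive = fewer than 70 events counted for the yeast strain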;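 note: median channel GFP fluorescence of the barcoded RPL19A-GFP strain; lower means less RPL19A-GFP as with rapamycin TOR inhibition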
Myeloid diff MLP: induction of myeloid progenitor differentiation, primary screen, cell-based, flow cytometry, MLPCN library; ER-HoxA9 myeloid progenitors, lysozyme-GFP differentiation; calls only at 10 µM; hit rate 1% among 360,000; AID 624256, 2012;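 active = normalized GFP-positive differentiation at or above the plate's own cutoff, the solvent-only control mean plus 3 SD; inconclusive = no clear call, values can overlap the other calls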;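 note: cells exposed to compound for four days before flow analysis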
AGP1 TOR yeast: modulators of AGP1-GFP expression in yeast TOR pathway, primary screen, cell-based, multiplex flow cytometry, S. cerevisiae, MLPCN library. 3 h; GFP as percent of DMSO wells. GFP response vs DMSO, % at 10 µM. hit rate 0.02% among 320,000. AID 2066, 2009;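 active = GFP response relative to DMSO above a set limit, near screen average plus 3 SD, cut at about 150% in these data; inconclusive = fewer than 70 cells counted for the yeast strain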;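 note: median GFP channel fluorescence of the gated AGP1 strain per well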
MEP2 TOR yeast: modulators of MEP2-GFP levels in yeast, primary screen, S. cerevisiae, multiplex flow cytometry, MLPCN library; S. cerevisiae MEP2-GFP strain, 3 h; 100% = DMSO control level; GFP response vs DMSO, % at 10 µM; hit rate 0.51% among 330,000; AID 2016, 2009;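 active = GFP response versus DMSO above a set limit, roughly screen mean plus 3 SD, cut at about 180% in these data; inconclusive = fewer than 70 cells counted for a yeast strain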;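 note: median GFP fluorescence of the barcode-gated MEP2-GFP cells per well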
Numbers stand for hits; [ ] = dose if it differs, or a comment.

What do the screens show for `CCN(CC)Cc1c(O)ccc2occ(C(=O)c3ccc(OC)cc3)c12`?
LAP4 TOR yeast: inactive; CIT2-GFP yeast: inactive; RPL19A TOR yeast: inactive; Myeloid diff MLP: inactive; AGP1 TOR yeast: inactive; MEP2 TOR yeast: inactive

What do the screens show for `N#CC1(C#N)OC12CCS(=O)(=O)c1ccccc12` (configuration not stated)?
Myeloid diff MLP: inactive

What do the screens show for `CSc1ccccc1NC(=O)COc1ccccc1C`?
LAP4 TOR yeast: inactive; CIT2-GFP yeast: inactive; RPL19A TOR yeast: inactive; Myeloid diff MLP: active; AGP1 TOR yeast: inactive; MEP2 TOR yeast: inactive

How did CC1CC(NC(=O)c2c(O)nc3sccn3c2=O)CC(C)(C)C1 (configuration not stated) do in these assays?
LAP4 TOR yeast: inactive; CIT2-GFP yeast: inactive; RPL19A TOR yeast: inactive; Myeloid diff MLP: active; AGP1 TOR yeast: inactive; MEP2 TOR yeast: inactive

Results for O=C(NCC1CCCO1)c1ccccc1S(=O)(=O)c1ccc([N+](=O)[O-])cc1 (configuration not stated) ?
LAP4 TOR yeast: inactive; CIT2-GFP yeast: inactive; RPL19A TOR yeast: inactive; Myeloid diff MLP: active; AGP1 TOR yeast: inactive; MEP2 TOR yeast: inactive

Results for N/C(=N\OC(=O)c1ccc(Cl)cc1)c1ccn[nH]1 ?
LAP4 TOR yeast: inactive; CIT2-GFP yeast: 152; RPL19A TOR yeast: inactive; Myeloid diff MLP: inactive; AGP1 TOR yeast: inactive; MEP2 TOR yeast: inactive

How did O=C(Nc1cccc(Cl)c1)c1ccc(NCCCN2CCOCC2)c([N+](=O)[O-])c1 do in these assays?
LAP4 TOR yeast: inactive; CIT2-GFP yeast: inactive; RPL19A TOR yeast: inactive; Myeloid diff MLP: inactive; AGP1 TOR yeast: inactive; MEP2 TOR yeast: inactive

What do the screens show for `O=C(CN1CCCc2ccccc21)NCCc1ccc(Cl)cc1`?
LAP4 TOR yeast: inactive; CIT2-GFP yeast: inactive; RPL19A TOR yeast: inactive; Myeloid diff MLP: inactive; AGP1 TOR yeast: inactive; MEP2 TOR yeast: inactive

How did O=S1(=O)C=C(Sc2nnc(-c3ccccc3)o2)c2ccccc21 do in these assays?
LAP4 TOR yeast: 257.6[may fluoresce violet]; CIT2-GFP yeast: inconclusive; RPL19A TOR yeast: inactive; Myeloid diff MLP: inconclusive; AGP1 TOR yeast: inactive; MEP2 TOR yeast: inactive

How did CC(=O)Nc1c(Cl)cc2c(c1Cl)Cc1cc(N)ccc1-2 do in these assays?
Myeloid diff MLP: inactive

Results for O=C1/C(=C\c2cccc(O)c2O)SC(=S)N1Cc1ccccc1 ?
LAP4 TOR yeast: inactive; CIT2-GFP yeast: inactive; RPL19A TOR yeast: inactive; Myeloid diff MLP: inactive; AGP1 TOR yeast: inactive; MEP2 TOR yeast: inactive

What do the screens show for `CCOC(=O)/C(C#N)=C\C=C1C=CN(C)C=C1`?
LAP4 TOR yeast: inactive; CIT2-GFP yeast: inactive; RPL19A TOR yeast: inactive; Myeloid diff MLP: active; AGP1 TOR yeast: inactive; MEP2 TOR yeast: inactive

Results for Cc1[nH]n(-c2ccccc2)c(=O)c1/C=N/Nc1nncc(-c2ccccc2)n1 ?
LAP4 TOR yeast: 271.2; CIT2-GFP yeast: inactive; RPL19A TOR yeast: inactive; Myeloid diff MLP: inactive; AGP1 TOR yeast: inactive; MEP2 TOR yeast: inactive

Results for CCC(C)(C)C1CCc2nc3ccccc3c(C(=O)OC(C)C(=O)Nc3c(C)n(C)n(-c4ccccc4)c3=O)c2C1 (configuration not stated) ?
LAP4 TOR yeast: inactive; CIT2-GFP yeast: inactive; RPL19A TOR yeast: inactive; Myeloid diff MLP: active; AGP1 TOR yeast: inactive; MEP2 TOR yeast: inactive

Results for O=c1cc(-c2ccccc2[N+](=O)[O-])oc2ccccc12 ?
LAP4 TOR yeast: inactive; CIT2-GFP yeast: inactive; RPL19A TOR yeast: inactive; Myeloid diff MLP: active; AGP1 TOR yeast: inactive; MEP2 TOR yeast: inactive

What do the screens show for `Cc1ccc(Cl)cc1N1CCN(C(=O)CSc2ccsc2[N+](=O)[O-])CC1`?
LAP4 TOR yeast: inactive; CIT2-GFP yeast: inactive; RPL19A TOR yeast: inactive; Myeloid diff MLP: inactive; AGP1 TOR yeast: inactive; MEP2 TOR yeast: 184

How did CC(=O)Nc1sc2c(c1C(c1ccccc1Cl)N1CCN(CCO)CC1)CCCC2 (configuration not stated) do in these assays?
LAP4 TOR yeast: inactive; CIT2-GFP yeast: inactive; RPL19A TOR yeast: inactive; Myeloid diff MLP: active; AGP1 TOR yeast: inactive; MEP2 TOR yeast: inactive

Results for Cc1nc(-c2ccccc2)sc1-c1nc(-c2cccnc2)ncc1S(=O)(=O)c1ccccc1 ?
LAP4 TOR yeast: inactive; CIT2-GFP yeast: inactive; RPL19A TOR yeast: inactive; Myeloid diff MLP: active; AGP1 TOR yeast: inactive; MEP2 TOR yeast: inactive

How did Cc1cc(C)nc(S/C=C/C(=O)c2ccccc2F)n1 do in these assays?
LAP4 TOR yeast: 182; CIT2-GFP yeast: inactive; RPL19A TOR yeast: inactive; Myeloid diff MLP: inconclusive; AGP1 TOR yeast: inactive; MEP2 TOR yeast: inactive

Results for CCCN(CCC)CC(O)Cn1cc(/C=C/C(=O)c2ccccc2)c2ccccc21 (configuration not stated) ?
Myeloid diff MLP: inactive

Results for CC(Sc1nnc(Cn2c(=O)sc3ccccc32)n1C)c1ccccc1 (configuration not stated) ?
LAP4 TOR yeast: inactive; CIT2-GFP yeast: inactive; RPL19A TOR yeast: inactive; Myeloid diff MLP: inactive; AGP1 TOR yeast: inactive; MEP2 TOR yeast: inactive

Results for CNc1nc(C)c([N+](=O)[O-])c(Nc2ccc(OC)cc2)n1 ?
LAP4 TOR yeast: inactive; CIT2-GFP yeast: inactive; RPL19A TOR yeast: inactive; Myeloid diff MLP: inactive; AGP1 TOR yeast: inactive; MEP2 TOR yeast: inactive

How did CCOC(=O)C(C)On1c(-n2nc(C)cc2C)nc2ccccc2c1=O (configuration not stated) do in these assays?
LAP4 TOR yeast: inactive; CIT2-GFP yeast: inactive; RPL19A TOR yeast: inactive; Myeloid diff MLP: inactive; AGP1 TOR yeast: inactive; MEP2 TOR yeast: inactive

How did Cc1cc(SCC(=O)Nc2cccc(S(N)(=O)=O)c2)c(C)cc1Br do in these assays?
LAP4 TOR yeast: inactive; CIT2-GFP yeast: inactive; RPL19A TOR yeast: inactive; Myeloid diff MLP: inactive; AGP1 TOR yeast: inactive; MEP2 TOR yeast: inactive

How did Cc1ccc(-n2ncc3c(=O)n(CC(=O)NC4CCCC4)cnc32)cc1C do in these assays?
LAP4 TOR yeast: inactive; CIT2-GFP yeast: inconclusive; RPL19A TOR yeast: 39.1[may fluoresce violet]; Myeloid diff MLP: inactive; MEP2 TOR yeast: inconclusive

What do the screens show for `Oc1c(C=Nc2ccccc2)sc(=S)n1Cc1ccccc1`?
LAP4 TOR yeast: inactive; RPL19A TOR yeast: inactive; Myeloid diff MLP: active; AGP1 TOR yeast: inactive; MEP2 TOR yeast: inactive

How did CCO[C@@H]1OC(C(=O)NC2CC2)=C[C@H](c2ccccc2)[C@H]1CCCO do in these assays?
LAP4 TOR yeast: inactive; CIT2-GFP yeast: inconclusive; RPL19A TOR yeast: 47[may fluoresce violet]; Myeloid diff MLP: inactive; AGP1 TOR yeast: inconclusive; MEP2 TOR yeast: 282[may fluoresce violet]

What do the screens show for `CC1CCN(CCCNC(=O)C2CCN(S(=O)(=O)N3CCC4(CC3)OCCO4)CC2)CC1`?
LAP4 TOR yeast: inactive; CIT2-GFP yeast: inconclusive; RPL19A TOR yeast: 45[may fluoresce violet]; Myeloid diff MLP: inactive; AGP1 TOR yeast: inactive; MEP2 TOR yeast: inactive
